Test systems include BT-549 breast; MDA-MB-435 melanoma; SW-620 colon; MCF7 breast; HCT-116 colon; HCC-2998 colon; KM12 colon.
What all share (assay): NCI-60 one-dose screen, 48 h (100 = growth as untreated, 0 = no growth, -100 = all killed)
What all share (settings): 10 µM unless noted

This is part of a sample that, as a whole, favours compounds with a hit. Of some 83,000 tested, about 20% had one in any assay.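 Results are percent growth after 48 hours of single-concentration exposure. 100 means growth as in untreated cells, lower positive values show inhibition; negative values down to -100 show cell death.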 Values without a mark were called inactive. Activity calls are given as the source filed them. The calls were made as follows: active = growth percent below 10; inactive = the rest.

`COc1ccc2oc(=O)cc(-c3nc4ccc(N)cc4[nH]3)c2c1`: the growth with BT-549 breast is 77.1%; with MDA-MB-435 melanoma it was 106%; in the experiment on SW-620 colon it was 103%; in the experiment on MCF7 breast, 77.2%; in the experiment on HCT-116 colon, 88.6%; with HCC-2998 colon it was 97.9%. Further, in the experiment on KM12 colon, the growth was 87.7%.

Consider `COC(=O)c1cncc(C(=O)Nc2ccc(-n3cnc4ccccc43)cc2)c1`, for which the growth is 96.1% with BT-549 breast; 105% in the experiment with MDA-MB-435 melanoma; 112% in the experiment on SW-620 colon; 84.7% in the experiment with MCF7 breast; 103% in the experiment on HCT-116 colon; 116% with HCC-2998 colon. Also, the growth with KM12 colon is 88.4%.

`Cc1cnc(SCc2ccc(Cl)cc2Cl)nc1Nc1ccc(Cl)c(Cl)c1`: the growth with BT-549 breast was 101%; in the experiment with MDA-MB-435 melanoma, 104%; with SW-620 colon it was 102%; in the experiment on MCF7 breast, 85.4%; with HCT-116 colon, 77.3%; with HCC-2998 colon, 103%. In addition, the growth in the experiment on KM12 colon is 89.4%.

As to `CCN(CC)c1ccc2c(c1)Oc1nc(N)c(C#N)c(N)c1C2Sc1ccc(OC)cc1` (centres undefined), the growth in the experiment with BT-549 breast was -0.405% (active); in the experiment with MDA-MB-435 melanoma it was -26.8% (active); in the experiment with SW-620 colon, -8.27% (active); in the experiment on MCF7 breast, 0.303% (active); in the experiment with HCT-116 colon, 2.7% (active); in the experiment with HCC-2998 colon it was -49.2% (active). For the same molecule, the growth with KM12 colon is -33% (active).

`[2H]c1nc(Nc2ncc3cc(C(=O)N(C)C)n(C4CCCC4)c3n2)c([2H])c([2H])c1N1C([2H])([2H])C([2H])([2H])NC([2H])([2H])C1([2H])[2H]`: the growth in the experiment on BT-549 breast is 89.4%; in the experiment on MDA-MB-435 melanoma, 68.9%; with SW-620 colon, 35.5%; in the experiment with MCF7 breast it was 46.9%; in the experiment on HCT-116 colon, 40.9%; with HCC-2998 colon, 77.5%. Besides, in the experiment with KM12 colon, the growth is 42.5%.

Consider `CN1CCN(CC#CCOC(=O)CNC(=O)[C@]23CCC(C)(C)C[C@H]2C2=CC[C@@H]4[C@@]5(C)CC[C@H](O)C(C)(C)[C@@H]5CC[C@@]4(C)[C@]2(C)CC3)CC1`, for which the growth in the experiment on BT-549 breast was 88.9%; in the experiment on MDA-MB-435 melanoma, 101%; in the experiment with SW-620 colon, 86.8%; in the experiment with MCF7 breast, 72%; in the experiment with HCT-116 colon, 76.2%; with HCC-2998 colon, 106%. Besides, the growth in the experiment with KM12 colon is 94.5%.

With `CCC[S@](=O)c1ccc2nc(NC(=O)OC)[nH]c2c1`, the growth in the experiment with BT-549 breast is 97.3%; in the experiment on MDA-MB-435 melanoma, 101%; in the experiment on SW-620 colon, 93.4%; in the experiment with MCF7 breast, 92%; with HCT-116 colon it was 84.4%; with HCC-2998 colon, 105%. Moreover, the growth in the experiment on KM12 colon was 103%.

For `O=C1NC(SCc2ccc(F)cc2)=N/C1=C/c1cccc(OCc2ccc(Cl)cc2)c1`, the growth in the experiment on BT-549 breast was 87.2%; in the experiment on MDA-MB-435 melanoma it was 88.5%; in the experiment with SW-620 colon it was 54.1%; in the experiment with MCF7 breast, 64.1%; in the experiment with HCT-116 colon, -10.9% (active); in the experiment with HCC-2998 colon it was 92.1%. For the same molecule, the growth in the experiment with KM12 colon is 88.9%.

Consider `COc1cc(C2=N/C(=C\c3cc4ccccc4nc3Oc3ccccc3)C(=O)N2C(=N)N)cc(OC)c1OC`, for which the growth with BT-549 breast was 32.7%; in the experiment with MDA-MB-435 melanoma it was 95.2%; in the experiment with SW-620 colon, 87.8%; with MCF7 breast, 75.5%; with HCT-116 colon, 52.8%; in the experiment with HCC-2998 colon it was 75.2%. In addition, the growth in the experiment on KM12 colon is 79.6%.

Regarding `C=C1C(=O)O[C@H]2[C@H]1CC/C(C=Nc1c(N)cc(F)cc1Br)=C\CC[C@@]1(C)O[C@@H]21`, the growth is 84.8% in the experiment with BT-549 breast; 83.2% in the experiment on MDA-MB-435 melanoma; 26.5% with SW-620 colon; 24.4% with MCF7 breast; 48.2% in the experiment on HCT-116 colon; 109% in the experiment on HCC-2998 colon. Moreover, in the experiment with KM12 colon, the growth is 98.8%.

Consider `CCC1S/C(=N\N=C(/C)c2ccc[nH]2)N(c2ccccc2)C1=O` (centres undefined), for which the growth was 126% in the experiment on BT-549 breast; 104% with MDA-MB-435 melanoma; 92.8% in the experiment with SW-620 colon; 117% with MCF7 breast; 91.6% with HCT-116 colon; 104% in the experiment with HCC-2998 colon. Moreover, the growth with KM12 colon was 112%.

On to `COC1=CC=CC2(OC)C3(O)CCCc4cccc(c43)N3C(=O)COC132` (centres undefined), for which the growth with BT-549 breast was 103%; in the experiment with MDA-MB-435 melanoma, 103%; in the experiment with SW-620 colon it was 103%; with MCF7 breast, 96.3%; in the experiment with HCT-116 colon, 89.7%; with HCC-2998 colon, 103%. In the experiment on KM12 colon, the growth is 105%.

Consider `COCCOC(=O)COc1ccc(OC)cc1`, for which the growth was 103% with BT-549 breast; 89.8% with MDA-MB-435 melanoma; 93.5% with SW-620 colon; 97.3% with MCF7 breast; 106% in the experiment with HCT-116 colon; 111% in the experiment on HCC-2998 colon. The growth in the experiment on KM12 colon is 100%.

With `COc1ccccc1-c1ccc2nc(NC(=O)Nc3cc(C(F)(F)F)cc(C(F)(F)F)c3)sc2c1`, the growth with BT-549 breast is 13.2%; in the experiment on MDA-MB-435 melanoma it was 10.9%; in the experiment on SW-620 colon, 11.9%; in the experiment on MCF7 breast, 4.1% (active); in the experiment on HCT-116 colon, 4.85% (active); in the experiment on HCC-2998 colon, 11.8%. Also, the growth in the experiment with KM12 colon was 3.63% (active).

In the case of `C/C(=N/Nc1nc2ccccc2n1C)c1ccccn1`, the growth is 13.5% in the experiment with BT-549 breast; 32.5% in the experiment on MDA-MB-435 melanoma; 23.6% with SW-620 colon; 3.47% (active) in the experiment with MCF7 breast; 2.75% (active) in the experiment on HCT-116 colon; 39.3% with HCC-2998 colon. For the same molecule, the growth in the experiment with KM12 colon is 19.7%.

Take `NS(=O)(=O)c1ccc(N2Cc3cc(Cl)ccc3OC3=C2C(=O)N(CC2CCCCC2)C3=O)cc1`: the growth in the experiment with BT-549 breast was -76.4% (active); in the experiment with MDA-MB-435 melanoma it was -73.9% (active); with SW-620 colon, -77.5% (active); in the experiment with MCF7 breast, -71.5% (active); in the experiment on HCT-116 colon, -85.6% (active); in the experiment with HCC-2998 colon, -72.9% (active). In addition, the growth in the experiment on KM12 colon is 4.52% (active).

On to `CCOc1ccccc1C(=O)/C=C/c1cc2ccccc2[nH]c1=O`, for which the growth in the experiment with BT-549 breast is -19.2% (active); in the experiment with MDA-MB-435 melanoma, 5.11% (active); in the experiment on SW-620 colon it was 4.2% (active); with MCF7 breast it was 3.4% (active); in the experiment with HCT-116 colon, -64.7% (active); with HCC-2998 colon it was -97.6% (active). Further, the growth in the experiment on KM12 colon was -45.3% (active).
